Results: PubChem BioAssay
Calls of active or inactive are those of the source.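 The calls were made as follows, unless noted: active = mean inhibition above 46.68%, the untreated control wells mean plus 3 SD; inactive = the rest.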

Key:
[1] = target: Nuclear receptor coactivator 1 (Homo sapiens) (UniProt Q15788); assay: NCOA1 GAL4-fusion reporter inhibition – cell-based, luminescence, quadruplicate, confirmation (AID 588820); conditions: HEK293 GAL4-SRC1 luciferase reporter, at 3.6 µM, stronger effect = higher value;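 also: 0% = DMSO wells and 100% = gossypol 36 µM treated wells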
[2] = repression of VP16-driven luciferase reporter – cell-based, luminescence, high throughput, counter-screen for SRC1 inhibitor project (AID 588824; in the data active = inhibition above about 25%); conditions: cell-based VP16 transactivation luciferase luminescence; at 3.6 µM; stronger effect = higher value

Sequence of Nuclear receptor coactivator 1 (Homo sapiens) (Q15788 whole entry, looked up, the tested form may be a part): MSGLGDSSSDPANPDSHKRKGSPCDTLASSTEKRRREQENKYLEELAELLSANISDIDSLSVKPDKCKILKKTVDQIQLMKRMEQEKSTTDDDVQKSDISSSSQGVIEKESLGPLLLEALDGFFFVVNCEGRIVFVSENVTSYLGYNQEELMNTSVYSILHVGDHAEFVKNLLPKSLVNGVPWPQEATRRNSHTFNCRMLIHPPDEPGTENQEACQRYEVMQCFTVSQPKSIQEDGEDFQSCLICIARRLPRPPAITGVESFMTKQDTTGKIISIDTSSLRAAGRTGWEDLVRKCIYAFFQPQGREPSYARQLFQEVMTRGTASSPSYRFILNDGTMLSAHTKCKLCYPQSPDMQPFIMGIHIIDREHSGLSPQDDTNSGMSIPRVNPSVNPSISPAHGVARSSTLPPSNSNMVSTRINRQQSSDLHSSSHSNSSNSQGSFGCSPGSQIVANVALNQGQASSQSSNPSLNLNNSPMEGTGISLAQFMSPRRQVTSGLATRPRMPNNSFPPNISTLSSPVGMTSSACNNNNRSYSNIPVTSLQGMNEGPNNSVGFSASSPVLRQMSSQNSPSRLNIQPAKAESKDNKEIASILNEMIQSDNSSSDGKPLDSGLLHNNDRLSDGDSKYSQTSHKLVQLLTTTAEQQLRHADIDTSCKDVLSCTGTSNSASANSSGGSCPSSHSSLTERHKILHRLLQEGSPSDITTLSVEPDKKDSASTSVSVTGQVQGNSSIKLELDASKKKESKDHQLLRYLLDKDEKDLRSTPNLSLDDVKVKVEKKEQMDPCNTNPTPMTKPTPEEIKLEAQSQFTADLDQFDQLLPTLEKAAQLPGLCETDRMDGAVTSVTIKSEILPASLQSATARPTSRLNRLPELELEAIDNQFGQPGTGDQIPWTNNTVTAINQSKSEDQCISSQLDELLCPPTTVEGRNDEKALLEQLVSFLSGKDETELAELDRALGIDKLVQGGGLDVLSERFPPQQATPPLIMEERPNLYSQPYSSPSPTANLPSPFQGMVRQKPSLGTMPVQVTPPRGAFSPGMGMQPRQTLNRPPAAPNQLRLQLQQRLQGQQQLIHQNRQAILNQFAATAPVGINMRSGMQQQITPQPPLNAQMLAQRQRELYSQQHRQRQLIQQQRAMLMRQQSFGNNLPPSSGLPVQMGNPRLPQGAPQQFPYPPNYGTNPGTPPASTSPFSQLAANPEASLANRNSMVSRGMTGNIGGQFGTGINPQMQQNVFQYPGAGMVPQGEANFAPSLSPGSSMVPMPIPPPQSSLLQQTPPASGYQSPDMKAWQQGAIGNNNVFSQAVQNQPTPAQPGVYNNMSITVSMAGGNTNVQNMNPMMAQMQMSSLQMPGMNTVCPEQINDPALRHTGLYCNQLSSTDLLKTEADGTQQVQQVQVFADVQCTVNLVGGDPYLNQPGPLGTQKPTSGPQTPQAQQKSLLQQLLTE

| Compound | inhibition [1] | inhibition [2] |
| --- | --- | --- |
| Cc1ccc(S(=O)(=O)NCc2ccc3c(c2)OCO3)cc1C | -20.8% (inactive) | 1.6% (inactive) |
| COCCN1C2=C(C(=O)CC(C)(C)C2)C(c2ccc(OC)c(OC)c2)C2=C1CC(C)(C)CC2=O | -10.8% (inactive) | 12% (inactive) |
| Cc1c(C(=O)N2CCN(Cc3ccc4c(c3)OCO4)CC2)sc2ncnc(N3CCN(c4ccccc4F)CC3)c12 | -22.2% (inactive) | 18.3% (inactive) |
| CC(C)=CCCC(C)CN1CCC(n2nccc2NC(=O)c2ccccc2)CC1 (stereo unspecified) | -6.47% (inactive) | -14.3% (inactive) |
| CSc1nc2[nH]ncc2c(=O)[nH]1 | -1.61% (inactive) | 1.46% (inactive) |
| CCCCCOC(=O)C1=C(C)NC(=O)NC1c1ccc([N+](=O)[O-])cc1 (stereo unspecified) | -6.01% (inactive) | 2.27% (inactive) |
| CSc1nccc(Oc2cncc(Cl)c2)n1 | 8.08% (inactive) | 5.07% (inactive) |
| CN1C(=O)[C@H](Cc2ccc([N+](=O)[O-])cc2)NC1=S | 27.2% (inactive) | 26.4% (active) |
| COc1ccc(NC(=O)COc2ccccc2Cc2ccccc2)cc1S(N)(=O)=O | 38.1% (inactive) | 32.3% (active) |
| CCCn1ncc(/C=N/O)c1C | 12.8% (inactive) | 25.9% (active) |
| Cn1c(=O)c2[nH]c(Nc3ccccc3)nc2n(C)c1=O | -22.1% (inactive) | 0.08% (inactive) |
| CSc1ccc(CN2CCN(Cc3ccc([N+](=O)[O-])cc3)CC2)cc1 | -10.7% (inactive) | 26.8% (active) |
| COc1ccc(N(Cc2cc3cc(OC)ccc3[nH]c2=O)S(=O)(=O)c2ccc(NC(C)=O)cc2)cc1 | -21.4% (inactive) | -1.84% (inactive) |
| Cc1cccc(N2CC(C(=O)Nc3ccc(S(=O)(=O)Nc4nccs4)cc3)CC2=O)c1C (stereo unspecified) | -14.9% (inactive) | -6.59% (inactive) |
| Cc1cc(NCc2cccnc2)no1 | -7.64% (inactive) | 9.01% (inactive) |
| CCCC(C)NC(=O)C1c2ccccc2Oc2ccccc21 (stereo unspecified) | -0.82% (inactive) | -7.9% (inactive) |
| CCOC(=O)CSc1cc(-c2ccccc2)nc2ncnn12 | 17.9% (inactive) | 4.7% (inactive) |
| Cc1cc(C)c2nc(NNC(=O)c3ccc(S(=O)(=O)N4CCc5ccccc5C4)cc3)sc2c1 | 32.2% (inactive) | 30% (active) |
